Results reported in PubChem BioAssay.
Activity calls are given as the source filed them.

Assays:
[1] = E. coli DRC41 culture turbidity changes, primary screen, E. coli filamentation inducer project, strain DRC41, OD650, 48 h (AID 1152);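 further: E. coli MC1000 strain DRC41 lacking acrAB efflux pump and sulA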; settings: E. coli DRC41 (acrAB sulA), higher = more signal, called active from +8 up or from −8 down
[2] = small-molecule binders of probe aLefty1, primary screen, biochemical, small-molecule microarray, 635/667 nm fluorescence (AID 1153); settings: higher = more signal;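 further: score merges spot fluorescence with signal-to-noise ratio from the scanned slide images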
[3] = PSAC antagonists in infected red cells, primary screen, cell-based, P. falciparum Indochina, OD700, 1 h (AID 1154); settings: P. falciparum Indochina infected RBC osmotic lysis, higher = more signal, called active from +8 up or from −8 down
[4] = PSAC antagonists in infected red cells, primary screen, cell-based, P. falciparum Indochina, OD700, 2 h (AID 1155);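 further: lysis reports solute entry through the parasite surface anion channel PSAC; channel blockers reduce lysis of infected cells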; settings: P. falciparum Indochina infected erythrocytes, osmotic lysis OD700; higher = more signal, called active from +8 up or from −8 down
[5] = osmotic lysis modulators in infected erythrocytes, primary screen, PSAC antagonist project, cell-based, P. falciparum Indochina, OD700, 3 h (AID 1156); settings: higher = more signal, called active from +8 up or from −8 down
[6] = PSAC antagonists in infected red cells, primary screen, cell-based, P. falciparum Indochina, OD700, 18 h (AID 1157); settings: P. falciparum Indochina infected erythrocytes, osmotic lysis OD700, 18 h; higher = more signal, called active from +8 up or from −8 down
[7] = modulators of S6 phosphorylation in cells, primary screen, cell-based, A549, cytoblot, luminescence, serum-stimulated (AID 1158); settings: A549 phospho-S6 cytoblot, 5 h, higher = more signal;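 further: serum-stimulated A549 lung adenocarcinoma cells; signal is phosphorylated S6 detected by cytoblot immunostaining with HRP secondary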
[8] = biological target: NADPH oxidase 2 (Homo sapiens) (UniProt P04839); assay: NOX2-dependent H2O2 signal modulators, primary screen, NOX inhibitor project, cell-based, HEK293-NOX2, PMA-stimulated, Amplex Red fluorescence (AID 1159); settings: 45 min, higher = more signal, called active from +8 up or from −8 down; further: test concentration not given here
NADPH oxidase 2 (Homo sapiens), sequence (P04839 whole entry, looked up): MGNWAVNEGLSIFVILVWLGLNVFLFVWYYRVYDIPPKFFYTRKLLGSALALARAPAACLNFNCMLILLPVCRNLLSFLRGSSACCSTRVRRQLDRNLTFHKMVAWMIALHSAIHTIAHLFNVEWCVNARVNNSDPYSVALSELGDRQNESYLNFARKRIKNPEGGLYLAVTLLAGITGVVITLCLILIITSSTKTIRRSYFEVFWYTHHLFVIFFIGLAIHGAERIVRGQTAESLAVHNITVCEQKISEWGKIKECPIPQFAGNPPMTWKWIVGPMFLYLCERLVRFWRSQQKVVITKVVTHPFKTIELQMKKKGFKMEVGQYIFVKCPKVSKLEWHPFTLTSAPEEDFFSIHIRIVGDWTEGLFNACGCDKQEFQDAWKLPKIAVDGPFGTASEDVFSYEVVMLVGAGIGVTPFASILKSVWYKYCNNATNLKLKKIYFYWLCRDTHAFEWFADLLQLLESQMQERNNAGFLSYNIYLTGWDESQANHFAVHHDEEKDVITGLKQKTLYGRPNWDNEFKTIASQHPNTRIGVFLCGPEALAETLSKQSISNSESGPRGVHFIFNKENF

[9] = biological target: NADPH oxidase 4 (Homo sapiens) (UniProt Q9NPH5); assay: NOX4-dependent H2O2 signal modulators, primary screen, NOX inhibitor project, cell-based, HEK293-NOX4, tetracycline-induced, Amplex Red fluorescence (AID 1160); settings: 45 min, higher = more signal, called active from +8 up or from −8 down
NADPH oxidase 4 (Homo sapiens), sequence (Q9NPH5 whole entry, looked up): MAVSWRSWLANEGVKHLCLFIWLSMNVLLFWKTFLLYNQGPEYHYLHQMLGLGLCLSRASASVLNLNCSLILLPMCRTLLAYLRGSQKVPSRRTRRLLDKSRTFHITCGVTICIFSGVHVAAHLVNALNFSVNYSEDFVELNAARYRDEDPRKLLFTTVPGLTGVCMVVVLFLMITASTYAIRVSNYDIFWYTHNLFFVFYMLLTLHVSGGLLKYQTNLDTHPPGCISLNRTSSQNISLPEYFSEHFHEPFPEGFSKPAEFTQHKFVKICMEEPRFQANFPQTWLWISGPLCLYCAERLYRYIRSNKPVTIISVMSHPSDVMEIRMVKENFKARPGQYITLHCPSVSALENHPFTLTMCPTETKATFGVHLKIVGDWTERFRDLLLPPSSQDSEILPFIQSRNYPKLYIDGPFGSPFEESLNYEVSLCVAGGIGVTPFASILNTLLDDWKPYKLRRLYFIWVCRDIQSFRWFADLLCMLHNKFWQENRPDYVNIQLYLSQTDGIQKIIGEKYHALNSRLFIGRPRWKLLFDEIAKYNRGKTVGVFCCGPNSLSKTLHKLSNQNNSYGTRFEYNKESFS

[10] = biological target: NADPH oxidase 5 (Homo sapiens) (UniProt Q96PH1); assay: NOX5-dependent H2O2 signal modulators, primary screen, NOX inhibitor project, cell-based, HEK293-NOX5, Amplex Red fluorescence (AID 1161); settings: HEK293-NOX5, ionomycin, 45 min, higher = more signal
NADPH oxidase 5 (Homo sapiens), sequence (Q96PH1 whole entry, looked up): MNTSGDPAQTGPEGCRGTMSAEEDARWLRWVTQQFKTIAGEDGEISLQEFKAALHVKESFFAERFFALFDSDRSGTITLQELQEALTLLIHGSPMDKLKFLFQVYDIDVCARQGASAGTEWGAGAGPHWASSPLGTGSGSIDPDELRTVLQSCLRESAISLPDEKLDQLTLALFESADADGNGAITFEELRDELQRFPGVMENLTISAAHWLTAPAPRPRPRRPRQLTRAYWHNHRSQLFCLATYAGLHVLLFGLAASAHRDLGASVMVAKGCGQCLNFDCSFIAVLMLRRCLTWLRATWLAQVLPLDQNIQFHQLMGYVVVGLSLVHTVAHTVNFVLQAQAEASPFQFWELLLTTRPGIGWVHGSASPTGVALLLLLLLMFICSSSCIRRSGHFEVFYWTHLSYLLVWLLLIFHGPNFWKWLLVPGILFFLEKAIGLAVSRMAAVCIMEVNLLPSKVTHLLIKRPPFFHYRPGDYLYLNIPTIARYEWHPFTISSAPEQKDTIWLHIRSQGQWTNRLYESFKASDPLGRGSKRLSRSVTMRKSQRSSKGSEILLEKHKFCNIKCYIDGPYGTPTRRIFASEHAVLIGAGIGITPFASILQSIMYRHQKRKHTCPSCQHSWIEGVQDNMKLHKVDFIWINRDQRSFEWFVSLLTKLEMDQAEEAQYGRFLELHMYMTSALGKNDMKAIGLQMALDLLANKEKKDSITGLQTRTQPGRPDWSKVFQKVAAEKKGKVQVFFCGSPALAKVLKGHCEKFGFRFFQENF

SMILES	z-score [1]	composite z-score [2]	z-score [3]	z-score [4]	z-score [5]	z-score [6]	z-score [7]	z-score [8]	z-score [9]	z-score [10]
C=CCOC(=O)[C@@H]1[C@H]2C(=O)O[C@H](c3ccccc3)[C@H](c3ccccc3)N2[C@H](c2ccc(OCCOC(=O)[C@H]3C[C@H]4C(=O)N[C@@H](CCCC[N+](C)(C)C)C(=O)N4[C@H]3c3cccc(OCCO)c3)cc2)[C@@]12C(=O)Nc1ccc(I)cc12	-0.398 (inactive)	0.173	7.62 (inactive)	2.35 (inactive)	1.59 (inactive)	1.28 (inactive)	0.0621	1.68 (inactive)	0.615 (inactive)	1.33
COc1ccc([Si](C)(C)[C@@H]2[C@@H](CCO)O[C@]3(C(=O)N(Cc4cccc(N(C=O)c5ccccc5)c4)c4ccccc43)[C@H]2C)cc1	0.313 (inactive)	0.0811	4.07 (inactive)	0.49 (inactive)	2.32 (inactive)	-1.17 (inactive)	0.62	0.773 (inactive)	-0.249 (inactive)	-0.78
COCCn1c(C(=O)N(C)C)cc2c1C[C@H]1CN(C(=O)c3ccccc3)[C@@](Cc3ccc(F)cc3)(C(=O)OC)[C@@H]21	0.118 (inactive)	0.211	0.666 (inactive)	-0.34 (inactive)	-0.0451 (inactive)	0.397 (inactive)	-0.17	0.395 (inactive)	0.211 (inactive)	-1.69
COCCOC(=O)N1C(=O)[C@@]2(c3cc(C#CC4(O)CCCCCC4)ccc31)[C@H](c1ccc(O)cc1)N1[C@H](c3ccccc3)[C@H](c3ccccc3)OC(=O)[C@H]1[C@@H]2C(=O)N1CCc2cc(OC)c(OC)cc2C1	1.23 (inactive)	-0.0099	-0.0535 (inactive)	0.49 (inactive)	0.44 (inactive)	0.286 (inactive)	0.0108	-0.0758 (inactive)	0.139 (inactive)	0.979
COCCOC(=O)N1C(=O)[C@@]2(c3ccccc31)[C@H](C(=O)N1CCCCCCC1)[C@H]1C(=O)O[C@H](c3ccccc3)[C@H](c3ccccc3)N1[C@@H]2c1ccccc1OCCO	-0.946 (inactive)	2.79	1.49 (inactive)	0.529 (inactive)	0.537 (inactive)	0.49 (inactive)	-0.408	0.966 (inactive)	0.739 (inactive)	1.24
O=C1C2C=CC(C(O)c3ccc(-c4ccccc4)s3)N(Nc3ccccc3F)C2C(=O)N1c1ccccc1 (stereo not given)	-1.69 (inactive)	0.282	4.17 (inactive)	1.66 (inactive)	0.8 (inactive)	1.27 (inactive)	-0.501	-0.49 (inactive)	-4.68 (inactive)	-3.41
O=C(NCC(O)CO)[C@@]1(Cc2ccccc2)N=C(c2ccc(OCCCO)cc2)O[C@H]1c1ccccc1 (stereo not given in full)	0.931 (inactive)	0.828	19.8 (active)	3.69 (inactive)	1.88 (inactive)	1.28 (inactive)	-0.142	-0.513 (inactive)	1.63 (inactive)	1.16
COC(=O)[C@@]1(Cc2ccc(OC)cc2)[C@H]2c3cc(C(=O)N(C)C)n(CCSCCO)c3C[C@H]2CN1C(=O)c1ccccc1	-0.641 (inactive)	0.0391	2.02 (inactive)	0.0187 (inactive)	0.453 (inactive)	0.641 (inactive)	-0.368	0.393 (inactive)	0.978 (inactive)	-0.24
CC(C)OC(=O)C1=CCC(c2cccc(Cl)c2)O1 (stereo not given)	0.504 (inactive)	-0.142	26 (active)	6.53 (inactive)	0.751 (inactive)	0.296 (inactive)	1.8	-3.89 (inactive)	-2.1 (inactive)	-4.96
C=C(CCCC)/C(=C/C[C@H](OC(C)=O)c1ccc(CO)o1)c1cc(C(=O)OC)ccc1OC	0.302 (inactive)	-0.0501	1.99 (inactive)	-0.526 (inactive)	1.62 (inactive)	-2.02 (inactive)	1.61	-0.764 (inactive)	-0.262 (inactive)	-1.54
O=C1OCCC/C=C\[C@H]2OC34C=CCN(Cn5nnc6ccccc65)C(=O)[C@H]3N(CCCO)C(=O)[C@@H]4C12 (stereo not given in full)	0.0048 (inactive)	0.123	1.16 (inactive)	0.614 (inactive)	-0.443 (inactive)	0.261 (inactive)	1.16	0.821 (inactive)	0.689 (inactive)	2.02
O=C1O[C@H](c2ccccc2)[C@H](c2ccccc2)N2[C@H]1[C@@H](C(=O)Nc1nc3ccccc3s1)[C@]1(C(=O)Nc3ccc(C#CC4=CCCCC4)cc31)[C@H]2c1ccc(OCCO)cc1	-0.199 (inactive)	0.46	2.54 (inactive)	1.62 (inactive)	1.44 (inactive)	1.2 (inactive)	-0.686	1.92 (inactive)	0.266 (inactive)	0.0146
CN1C(=O)C2C=CC(C(O)c3ccccc3)N(NC(=O)OC(C)(C)C)C2C1=O (stereo not given)	-1.18 (inactive)	0.199	-0.0278 (inactive)	0.519 (inactive)	0.303 (inactive)	1.25 (inactive)	-1.04	-1.08 (inactive)	-0.302 (inactive)	-1.87
C=C[C@@H](C)[C@@H](OC(=O)Nc1ccc(OC)cc1)c1ccc(O)c2ccccc12	0.0598 (inactive)	-0.0222	2.46 (inactive)	0.661 (inactive)	0.0162 (inactive)	0.354 (inactive)	0.382	-5.9 (inactive)	-1.81 (inactive)	-0.437
COc1ccc([Si](C)(C)[C@H]2[C@H](CC(=O)N(CCO)Cc3ccccc3)O[C@@]3(C(=O)N(Cc4cccc(N5C(=O)c6cccc7cccc5c67)c4)c4ccccc43)[C@@H]2C)cc1	1.33 (inactive)	-0.0507	13.2 (active)	0.787 (inactive)	-0.924 (inactive)	-0.34 (inactive)	2.67	0.38 (inactive)	0.39 (inactive)	1.83
O=C(NCc1ccccc1)[C@@H]1c2ccccc2C(=O)N(C2CCCCC2)[C@H]1c1ccc(CO)cc1	-0.246 (inactive)	-0.458	2.67 (inactive)	0.0744 (inactive)	0.473 (inactive)	0.475 (inactive)	-0.127	-0.245 (inactive)	0.684 (inactive)	0.725
O=c1cccc(-c2ccc3ccccc3c2)o1	0.62 (inactive)	-0.0035	25.4 (active)	10 (active)	-1.71 (inactive)	1.1 (inactive)	-0.38	-0.415 (inactive)	-4.41 (inactive)	-1.19
Cc1ccc(N2C(=O)c3ccccc3[C@](C)(C(=O)NCCN3CCOCC3)[C@@H]2c2ccc(CO)cc2)nc1	-0.285 (inactive)	-0.229	1.12 (inactive)	0.645 (inactive)	2.69 (inactive)	0.178 (inactive)	-0.113	1.86 (inactive)	0.236 (inactive)	0.286
OCCCc1cc[n+](Cc2cccc(OC(F)(F)F)c2)cc1	-0.123 (inactive)	0.363	0.514 (inactive)	0.816 (inactive)	1.54 (inactive)	0.916 (inactive)	0.211	0.972 (inactive)	-0.285 (inactive)	0.384
Cc1ccc(S[C@]2(C(=O)NCCN3CCOCC3)CC(=O)N(C3CCCCC3)[C@@H]2c2ccc(CO)cc2)cc1	-0.288 (inactive)	0.136	1.47 (inactive)	0.502 (inactive)	0.512 (inactive)	0.377 (inactive)	-0.667	0.444 (inactive)	1 (inactive)	0.923
CCCC[C@H]1OB(O)C[C@H]2C1=C(C)Cn1c(=O)n(-c3ccccc3)c(=O)n12	-2.02 (inactive)	-0.677	0.0016 (inactive)	0.408 (inactive)	0.393 (inactive)	0.181 (inactive)	0.441	-0.59 (inactive)	-0.181 (inactive)	-0.278
CC[C@@H]1C=C(C(=O)O)[C@H](c2ccc(C(C)C)cc2)N1S(=O)(=O)c1ccc(C)cc1	-0.646 (inactive)	1.36	0.998 (inactive)	0.845 (inactive)	0.105 (inactive)	0.709 (inactive)	-0.334	0.685 (inactive)	-0.418 (inactive)	-0.0711
CCCNC(=O)[C@@]1(C)c2ccccc2C(=O)N(C(C)C)[C@H]1c1ccc(CO)cc1	-0.374 (inactive)	0.0371	4.24 (inactive)	-0.445 (inactive)	2.44 (inactive)	-0.804 (inactive)	2.12	-2.39 (inactive)	-2.3 (inactive)	-3.6
CCCCCCC#C[Si](O[C@H](c1ccccc1)c1cn([C@H](C)c2ccccc2)nn1)(C(C)C)C(C)C	2.21 (inactive)	-0.234	1.18 (inactive)	-0.0458 (inactive)	-0.0391 (inactive)	-0.0352 (inactive)	0.138	0.054 (inactive)	-0.749 (inactive)	0.268
COc1ccc([Si](C)(C)[C@@H]2[C@@H](CCO)O[C@]3(C(=O)N(Cc4ccc(N5C(=O)c6cccc7cccc5c67)cc4)c4ccccc43)[C@H]2C)cc1	0.317 (inactive)	0.0355	3.28 (inactive)	3.22 (inactive)	0.146 (inactive)	2.22 (inactive)	-0.511	0.806 (inactive)	0.417 (inactive)	2.96
C=CCC(OC(C)=O)[C@@H]1[C@@H](N(Cc2cc3ccccc3o2)C(=O)c2ccc(C)cc2)c2cc(OCCCO)ccc2N1C(=O)c1ccc(-c2ccccc2)cc1 (stereo not given in full)	1.33 (inactive)	-0.519	1.8 (inactive)	0.345 (inactive)	-1.06 (inactive)	0.115 (inactive)	4.08	-1.59 (inactive)	0.768 (inactive)	2.25
